In PubChem BioAssay (NCI):
This is part of a sample that, as a whole, favours compounds with a hit. Of some 83,000 tested, about 20% had one in any assay.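 For each line, cells grew in 96-well plates with the test compound present at a single concentration for 48 hours.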 Activity calls are given as the source filed them. How the source made its calls: active means growth percent below 10; inactive means the rest.

Legend:
Experiment in all cases: NCI-60 one-dose screen, 48 h (100 = growth as untreated, 0 = no growth, -100 = all killed)
Details in all cases: 10 µM
[1] = tested on: HCT-15 colon
[2] = tested on: HT29 colon
[3] = tested on: SNB-75 CNS
[4] = tested on: SNB-19 CNS
[5] = tested on: U251 CNS
[6] = tested on: PC-3 prostate
[7] = tested on: SK-MEL-5 melanoma
[8] = tested on: UACC-62 melanoma
[9] = tested on: LOX IMVI melanoma
[10] = tested on: SK-MEL-28 melanoma

Measured: growth

COc1cc(-c2nc3cc(Cl)c(Cl)cc3[nH]2)ccc1OCC(=O)NN
inactive: [1] 65.2% | [2] 98% | [3] 106% | [4] 93% | [5] 91.2% | [6] 73.8% | [7] 91% | [8] 27.5% | [9] 28.5% | [10] 96.4%

COc1cc2ccnc(C=O)c2cc1OC
inactive: [1] 27.9% | [2] 20.9% | [3] 76.7% | [4] 88.3% | [5] 91% | [6] 90.7% | [7] 60.6% | [8] 74% | [9] 41.8% | [10] 79.5%

Nc1cc2c(cc1Cl)-c1ccc(Cl)cc1C2=O
inactive: [1] 99.7% | [2] 97.5% | [3] 89.7% | [4] 98.7% | [5] 91.1% | [6] 94.2% | [7] 108% | [8] 95.7% | [9] 95.1% | [10] 109%

CCOC(=O)Nc1ccc2c(c1)C(=O)N(CC)c1ccccc1O2
inactive: [1] 14.4% | [3] 27.3% | [4] 31.7% | [5] 18.7% | [6] 33.8% | [8] 21.5% | [9] 15.1% | [10] 63.4%
active: [2] -3.19% | [7] -28%

COc1ccc(/C(=C/c2cc(OC)c(OC)cc2[N+](=O)[O-])C(=O)O)cc1
inactive: [1] 107% | [2] 109% | [3] 93.8% | [4] 106% | [5] 107% | [6] 99.2% | [7] 110% | [8] 106% | [9] 97.1% | [10] 116%

CC(C)C(C)C(N)C(=O)O (stereo not given)
inactive: [1] 97.6% | [2] 107% | [3] 95.2% | [4] 115% | [5] 103% | [6] 98.2% | [7] 102% | [8] 113% | [9] 96% | [10] 108%

O=C(N/N=C\c1cc(Cl)ccc1O)c1ccncc1
inactive: [1] 26.3% | [2] 65.4% | [3] 74.2% | [4] 62% | [5] 43.9% | [6] 61% | [7] 37% | [8] 46.2% | [9] 30.9% | [10] 64.5%

CCCCCCOc1ccc(/C=C/C(=O)c2ccc(B(O)O)cc2)cc1
inactive: [1] 75.1% | [2] 74.5% | [3] 58.5% | [4] 104% | [5] 77.5% | [6] 72.6% | [7] 81.4% | [8] 79% | [9] 83.7% | [10] 106%

O=C(Nc1ccc(Oc2ccc(Nc3nc4ccccc4s3)cc2)cc1)Nc1ccc(Cl)c(Cl)c1
inactive: [1] 20.7% | [2] 31.7% | [3] 44.1% | [4] 27.1% | [5] 29.5% | [6] 23.4% | [7] 34.3% | [8] 21.1% | [9] 26.2% | [10] 45.9%

O=C1c2cc(Cl)ccc2-c2c(O)cc(Cl)cc21
inactive: [1] 81.6% | [2] 95.1% | [3] 81.2% | [4] 59.8% | [5] 55.5% | [6] 78% | [7] 53% | [8] 85% | [9] 52% | [10] 106%

S=c1c2ncccc2c(-c2ccccn2)nn1Cc1ccccn1
inactive: [1] 98.9% | [2] 93.7% | [3] 77.1% | [4] 103% | [5] 95% | [6] 73.8% | [7] 105% | [8] 104% | [9] 94.8% | [10] 117%

Cc1ccc(-n2nnc3c(sc4ccccc43)c2=O)cc1
active: [2] 5.36%
inactive: [1] 89.3% | [3] 31.4% | [4] 44.2% | [5] 18% | [6] 61.7% | [7] 76.9% | [8] 85.4% | [9] 39.3% | [10] 89.9%

Cc1cc(=O)oc2cc(OCc3cn(CC(O)CO)nn3)ccc12 (stereo not given)
inactive: [1] 105% | [2] 115% | [3] 132% | [4] 105% | [5] 100% | [6] 110% | [7] 25.5% | [8] 97.4% | [9] 103% | [10] 128%

COc1cccc2c1O/C(=C\c1ccc([N+](=O)[O-])s1)C2=O
active: [1] 8.57%
inactive: [2] 77.3% | [3] 81.5% | [4] 86.6% | [5] 45.2% | [6] 32.9% | [7] 73.7% | [8] 35.9% | [9] 40.6% | [10] 78.4%

C=CCNCCCN1C(=O)c2ccc3c4c(ccc(c24)C1=O)C(=O)N(CCCNCC=C)C3=O
active: [1] -72.4% | [2] -17.1% | [3] -98.2% | [4] -91.2% | [5] -73.9% | [6] -15.5% | [7] -99.3% | [8] -80.4% | [9] -77.5% | [10] -76.3%

Cc1nc(Nc2nc3ccccc3o2)nc(-c2cccc([N+](=O)[O-])c2)c1C(=O)Nc1ccc(F)c(Cl)c1
active: [2] 6.31% | [5] 3.14% | [6] 6.84% | [7] 0.624% | [9] 0.0269%
inactive: [1] 15.5% | [3] 17.8% | [4] 11.7% | [8] 17.1% | [10] 13.2%

Nc1ccc(C2=CC(c3ccc(Cl)cc3)N3C=CSC3=N2)cc1 (stereo not given)
active: [1] -57.7% | [2] -42.9% | [3] -15.6% | [4] -65.2% | [5] -83.5% | [6] -28.1% | [7] -97.6% | [8] -67.1% | [9] -83.3% | [10] -89.7%

O=C(OCC1OC(n2cc(C(F)(F)F)c(=O)[nH]c2=O)CC1OC(=O)c1ccc([N+](=O)[O-])cc1)c1ccc([N+](=O)[O-])cc1 (stereo not given)
inactive: [1] 87% | [2] 75.3% | [3] 90.8% | [4] 94.5% | [5] 76.1% | [6] 71.7% | [7] 43.2% | [8] 30.7% | [9] 64.2% | [10] 86.9%

COc1cccc2c1C(=O)c1c(O)c3c(c(O)c1C2=O)C[C@@](O)(C(=O)COC(=O)c1cccnc1)C[C@@H]3OC1CC(N)C(O)C(C)O1 (stereo not given in full)
inactive: [1] 32.9%
active: [2] -29.5% | [3] -75% | [4] 5.16% | [5] -14.4% | [6] -41.8% | [7] -49.1% | [8] -88.4% | [9] 0.723% | [10] -13.8%

O=c1cc(CSc2nnc(-c3ccccc3)n2-c2ccc(F)cc2)c2ccc3ccccc3c2o1
inactive: [1] 98.2% | [2] 96.4% | [3] 92.9% | [4] 99.1% | [5] 98.8% | [6] 79% | [7] 79% | [8] 83.2% | [9] 90.3% | [10] 104%

O=C(NNc1nc(N2CCCC2)nc(N2CCCC2)n1)c1ccccc1
inactive: [1] 108% | [2] 102% | [3] 88.7% | [4] 99.6% | [5] 98.5% | [6] 101% | [7] 110% | [8] 99.3% | [9] 110% | [10] 106%

CN(C1c2ccccc2Oc2ccccc21)S(=O)(=O)c1cc(Cl)ccc1Cl
inactive: [1] 33.8% | [2] 20.5% | [3] 56.2% | [4] 65.7% | [5] 43.8% | [6] 54.5% | [7] 39.3% | [8] 32.6% | [9] 50.3% | [10] 67%

COc1cc(C2C(C#N)=C(c3c[nH]c4ccccc34)Nc3nc(N)[nH]c(=O)c32)cc(OC)c1OC (stereo not given)
inactive: [1] 105% | [2] 107% | [3] 80% | [4] 66.5% | [5] 73.6% | [6] 62.8% | [7] 67.4% | [8] 84.2% | [9] 52% | [10] 56.2%

Fc1cc(-c2ncc(-c3cc(F)c(F)c(F)c3)c(NC3CCCCCC3)n2)cc(F)c1F
inactive: [1] 97% | [2] 115% | [3] 85.7% | [4] 99.7% | [5] 83.4% | [6] 90.6% | [7] 98.1% | [8] 89.4% | [9] 102% | [10] 98.4%

O=C1CC[C@@H](C(=O)N[C@H]2CSSC[C@@H](C(=O)NCCc3ccccc3)NC(=O)[C@H](Cc3ccccc3)NC(=O)[C@@H]3CCCN3C(=O)[C@@H]3CCCN3C2=O)N1
inactive: [1] 102% | [2] 102% | [3] 92.7% | [4] 102% | [5] 96.8% | [6] 84.1% | [7] 100% | [8] 94.6% | [9] 94.1% | [10] 102%

Cn1c([N+](=O)[O-])cnc1/C=C1\Oc2ccc(Br)cc2C1=O
active: [1] -40.8% | [2] -31.4% | [3] 8.51% | [4] 1.52% | [5] -29.6% | [6] -24.7% | [7] -89.2% | [8] -73.7% | [9] -52.3% | [10] -13.7%

O=S(=O)(NC1c2ccccc2Oc2ccccc21)c1cc(Cl)ccc1Cl
inactive: [1] 93.7% | [2] 91.4% | [3] 90.2% | [4] 97.2% | [5] 95.7% | [6] 88.9% | [7] 94.6% | [8] 93.2% | [9] 96.1% | [10] 110%

CC(C)CCN(CCCNc1c2c(nc3cc(Cl)ccc13)CCCC2)CCC(C)C
inactive: [1] 44.5% | [2] 23% | [3] 84.4% | [4] 90.6% | [5] 59.4% | [6] 56.8% | [7] 57.8% | [8] 82.8% | [9] 51% | [10] 83.4%
